Measurements: PubChem BioAssay AID1159580 (chemical genetic matrix, 2015)
About 2,000 (36%) of roughly 5,500 compounds were called active. Roughly 18% stayed inconclusive and do not appear here. Cut-off read from the data, not from the text of the source: active = normalized growth mostly below about 0.91 (no sharp cut-off); inconclusive = no clear call, values can overlap the other calls; inactive = mostly above about 0.92. The list shows a part of the results.

Assay: chemical genetic growth profiling, strain panel (AID 1159580);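 note: tested at 20 µM; growth read once vehicle control cultures reached saturation at 30 °C; 1 = growth at the plate median or of vehicle wells; lower values mean less growth of the strain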
Conditions: S. cerevisiae deletion strains, growth OD

Measured: normalized growth

FC(F)(F)c1cccc(N2CCNCC2)c1
inactive: locus YAL013W, strain DEP1, hits give low values 1 | locus YAL021C, strain ccr4, hits give low values 0.992 | locus YAL026C, strain drs2, hits give low values 1 | locus YAL030W, strain snc1, hits give low values 0.99 | locus YBL061C, strain skt5, hits give low values 0.992 | locus YBR009C, strain hhf1, hits give low values 0.978 | locus YBR021W, strain FUR4, hits give low values 0.991 | locus YBR023C, strain chs3, hits give low values 0.996 | locus YBR171W, strain sec66, hits give low values 1.01 | locus YBR229C, strain ROT2, hits give low values 1.01 | locus YBR231C, strain swc5, hits give low values 0.99 | locus YBR279W, strain paf1, hits give low values 1 | locus YCL011C, strain gbp2, hits give low values 0.999 | locus YCL016C, strain dcc1, hits give low values 0.991 | locus YCL029C, strain bik1, hits give low values 0.996 | locus YCL061C, strain MRC1, hits give low values 1 | locus YCL069W, strain vba3, hits give low values 1 | locus YCR088W, strain abp1, hits give low values 1.01 | locus YDL005C, strain med2, hits give low values 1 | locus YDL035C, strain GPR1, hits give low values 1 | locus YDL040C, strain nat1, hits give low values 0.988 | locus YDL074C, strain BRE1, hits give low values 0.994 | locus YDL101C, strain DUN1, hits give low values 1 | locus YDL134C, strain PPH21, hits give low values 1.01 | locus YDL185W, strain tfp1, hits give low values 0.994 | locus YDL192W, strain arf1, hits give low values 0.995 | locus YDR001C, strain nth1, hits give low values 1.01 | locus YDR069C, strain doa4, hits give low values 0.973 | locus YDR101C, strain arx1, hits give low values 0.994 | locus YDR137W, strain rgp1, hits give low values 1 | locus YDR159W, strain sac3, hits give low values 0.956 | locus YDR162C, strain NBP2, hits give low values 1.01 | locus YDR195W, strain ref2 0.928 | locus YDR297W, strain sur2, hits give low values 1 | locus YDR318W, strain mcm21, hits give low values 0.989 | locus YDR334W, strain swr1, hits give low values 1.01 | locus YDR335W, strain msn5, hits give low values 0.993 | locus YDR388W, hits give low values 0.977 | locus YDR392W, strain spt3, hits give low values 0.89 | locus YDR502C, strain sam2, hits give low values 0.98 | locus YEL003W, strain gim4, hits give low values 1.01 | locus YEL037C, strain rad23, hits give low values 1 | locus YEL061C, strain CIN8 (second series), hits give low values 1.01 | locus YEL061C, strain CIN8, hits give low values 1.01 | locus YER015W, strain faa2, hits give low values 0.994 | locus YER016W, strain bim1, hits give low values 0.995 | locus YER110C, hits give low values 0.976 | locus YER111C, strain swi4, hits give low values 0.999 | locus YER155C, strain BEM2 (second series), hits give low values 0.93 | locus YER155C, strain BEM2, hits give low values 1.01 | locus YER167W, strain BCK2, hits give low values 1 | locus YFR010W, strain ubp6, hits give low values 1.03 | locus YGL078C, strain dbp3, hits give low values 0.973 | locus YGL086W, strain mad1, hits give low values 0.983 | locus YGL167C, strain pmr1, hits give low values 0.981 | locus YGL173C, strain kem1, hits give low values 1.01 | locus YGL227W, strain vid30, hits give low values 1 | locus YGL240W, strain doc1, hits give low values 0.962 | locus YGL248W, strain PDE1, hits give low values 1.01 | locus YGL253W, strain hxk2, hits give low values 1.02 | locus YGR135W, strain pre9, hits give low values 0.953 | locus YGR229C, strain SMI1, hits give low values 0.987 | locus YGR252W, strain gcn5, hits give low values 0.932 | locus YHR013C, strain ard1, hits give low values 0.961 | locus YHR027C, strain rpn1, hits give low values 0.994 | locus YHR030C, strain SLT2, hits give low values 1.01 | locus YHR079C, strain IRE1 (second series), hits give low values 0.998 | locus YHR094C, strain hxt1, hits give low values 0.992 | locus YHR129C, strain ARP1, hits give low values 1.01 | locus YHR142W, strain chs7, hits give low values 1.02 | locus YHR200W, strain rpn10, hits give low values 0.987 | locus YIL066C, strain RNR3, hits give low values 1.02 | locus YIL073C, strain SPO22, hits give low values 1.08 | locus YIL125W, strain kgd1, hits give low values 0.974 | locus YIR030C, strain dcg1, hits give low values 1 | locus YJL092W, strain hpr5, hits give low values 1.01 | locus YJL095W, strain BCK1 (second series), hits give low values 0.995 | locus YJL095W, strain BCK1, hits give low values 1.02 | locus YJL115W, strain asf1, hits give low values 0.998 | locus YJL129C, strain trk1, hits give low values 1.03 | locus YJL134W, strain LCB3, hits give low values 1 | locus YJL154C, strain vps35, hits give low values 1 | locus YJL164C, strain tpk1, hits give low values 0.993 | locus YJL166W, strain qcr8, hits give low values 0.987 | locus YJL168C, strain set2, hits give low values 0.987 | locus YJL187C, strain SWE1 (second series), hits give low values 1.01
